Data as given in PubChem BioAssay AID624300 (Southern Research Specialized Biocontainment Screening …, 2012).
In all, about 2,400 compounds went through this assay and about 360 (15%) were called active. These entries were drawn from the full list. Results with a measured potency or affinity are listed apart. A number with no mark means an inactive call.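 The calls were made as follows: active = viability falls under 70% at one or more tested concentrations, taken as toxicity; inactive = viability stays over 70% at every dose.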

Assay: HeLa cell cytotoxicity, dose response, cytotoxicity control for MgcRacGAP inhibitor project (AID 624300);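 also: 100% = median of untreated control wells on the same plate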
Settings: CellTiter-Glo luminescence, 24 h; series mostly up to 100 µM; viability: at the top concentration

Row | Structure (SMILES) | viability [%]
1 | Cc1ncc(CO)c(/C=N/Nc2ccc(C(F)(F)F)cn2)c1O | 96.6
2 | CCOc1cc(/C=N/NC(=O)CCCC(=O)NC2CCCCC2)ccc1O | 103
3 | COc1cc(/C=C/C(=O)OCC(=O)N2CCN(S(=O)(=O)c3ccc(C)cc3C)CC2)ccc1O | 87.1
4 | CCN(CC)CCC(=O)N1C/C(=C/c2ccccc2)C(=O)/C(=C\c2ccccc2)C1 | 87.1
5 | CCOc1cc(/C=C2\CN(CC)C/C(=C\c3ccc(O)c(OCC)c3)C2=O)ccc1O | 83.4
6 | CC(C)c1ccc(CNc2ccc(N3CCOCC3)cc2)cc1 | 91.4
7 | CC1CCN(S(=O)(=O)c2ccc3c(c2)C(Cl)(Cl)C(=O)N3)CC1 | 94
8 | CCOc1cc(/C=C2\CN(C)C/C(=C\c3ccc(O)c(OCC)c3)C2=O)ccc1O | 99
9 | CCOc1cc(CNc2ccc3[nH]c(=O)[nH]c3c2)ccc1OCC(=O)NC(C)(C)C | 103
10 | O=C1CSC(=Nc2ccc(O)cc2)N1 | 119
11 | CCN(CC)S(=O)(=O)c1cccc(-c2n[nH]c(=S)n2/N=C/c2ccc(C(=O)OC)cc2)c1 | 90.5
12 | c1cc2c(cc1NC1CCCCCC1)OCO2 | 109
13 | CC(=O)N1CCC(=NNC(=O)c2cc3ccccc3cc2O)CC1 | 102
14 | C/C(=N\Nc1ccc([N+](=O)[O-])cc1)c1ccc(N)cc1 | 93.4
15 | COc1cccc(NC2=C(C#N)C(=O)NC(c3cccc(OC)c3O)S2)c1 (stereo unspecified) | 99.7
16 | COc1ccc(NCc2cc(=O)[nH]c3ccccc23)cc1 | 98.2

Row | Structure (SMILES) | viability [%]
17 | Cn1c(=O)c2ccccc2n2c(=S)[nH]nc12 | 87.6
18 | CC(OC(=O)CCN=C1NS(=O)(=O)c2ccccc21)C(=O)Nc1ccc(N(C)C)cc1 (stereo unspecified) | 106
19 | COc1cc2c(cc1NC(=S)Nc1cccc3ccccc13)oc1ccccc12 | 95.5
20 | CCNC(=S)Nc1cc2oc3ccccc3c2cc1OC | 87.5
21 | CC(=O)Nc1ccc(N=Nc2ccc(O)cc2)cc1 | 111
22 | CCN(C=NC1=NN(c2cccc(C(F)(F)F)c2)CC1)CC | 94.5
23 | Cc1ccc(-n2sc3ccccc3c2=O)cc1 | 82.2
24 | COc1ccc(N2CCN(c3ncccn3)CC2)cc1 | 103
25 | O=C(Cn1sc2ccccc2c1=O)Nc1ccccc1 | 94.5
26 | O=C(Cn1sc2ccccc2c1=O)Nc1ccc(F)cc1 | 91.6
27 | S=C(NCc1ccco1)NCc1ccco1 | 108
28 | COc1cc(CN2CCC(C(=O)N3CCCC(C)C3)CC2)cc(Br)c1O (stereo unspecified) | 97
29 | O=C(NC(=S)Nc1ccc(O)cc1)C1CCCC1 | 103
30 | COc1cc(/C=N/N=C2/SCC(=O)N2c2ccc(O)cc2)ccc1O | 115
31 | CN(C)c1ccc(NC(=O)CCN2C(=O)c3cccc([N+](=O)[O-])c3C2=O)cc1 | 102
